# Laboratory results taken from ChEMBL document CHEMBL3988442, “University of Dundee, Small-Polar-MMV Screening Library” (2021).
# Screen size: about 48,000 compounds; about 13,000 (27%) showed an effect of 50% or more. This is one part of the list.
# System: Wolbachia pipientis
# Assay: Anti-Wolbachia Cell-Based Screen
# Format: functional
# Parameters: scale not given: in the data most compounds retested in dose-response had high values
# Conditions: 5 µM
row,SMILES,Percent Effect [%]
1,NC(=O)COc1ccc(C(=O)N2CCCC(n3ccnc3)C2)cc1 (stereo not drawn),96.26
2,NC(=O)CC1CCCN(c2cncc(OCc3ccccc3)n2)C1 (stereo not drawn),95.75
3,CCc1nc(CC)n(CC(=O)NCc2cccc(C)c2)n1,86.53
4,CC(OCC(F)(F)F)C(=O)N1CCN(S(C)(=O)=O)CC1 (stereo not drawn),-14.66
5,Cc1cnc(CNC(=O)C[C@@H]2COC[C@H]3CN(C4CCC4)C[C@@H]23)cn1,-2.895
6,CCn1nc2c(cc1=O)CN(CC(=O)Nc1cc(C)no1)CC2,-6.307
7,COc1ccc(C2CCCCCN2Cc2cn(C)nc2C)cc1 (stereo not drawn),97.09
8,CS(=O)(=O)c1ccc(CN2C[C@@H]3OCC(=O)N(CC(N)=O)[C@@H]3C2)cc1,4.5
9,CCN(CC)c1ccc2ccc(C(=O)NC3CC3)cn12,-16.69
10,N[C@H]1CN(C(=O)Cc2ccc(Cl)c(Cl)c2)C[C@@H]1C1CC1,0.666
11,c1cc(CNCC2Cn3nncc3CO2)cs1 (stereo not drawn),14.09
12,O=C1Nc2ccccc2C12CCCN(Cc1ccc3c(c1)OCCO3)C2 (stereo not drawn),-17.7
13,CCc1cnc(N2CC[C@H]3[C@@H]2CCC(=O)N3c2ccccc2)nc1.O=C(O)C(F)(F)F,97.82
14,Cc1nc(-c2ccsc2)ccc1C(=O)O,-6.285
15,Cc1cc(C2CCCN2Cc2ccn(C)c(=O)c2)no1 (stereo not drawn),-4.327
16,O=S1(=O)CCC(n2cc(CNCC3(c4ccccc4)CC3)cn2)C1 (stereo not drawn),4.552
17,CCOc1cccc2c1OCC(C(=O)NS(=O)(=O)c1ccc(Cl)s1)=C2,108.5
18,Fc1ccc(OCCCN2CCOC(Cn3cncn3)C2)cc1 (stereo not drawn),3.822
19,O=C(Cn1cc(Cl)cn1)Nc1ccc2c(c1)OCO2,1.967
20,CCN(C(=O)c1ccc2nnc(C3CCN(CCOC)C3)n2c1)C(C)C.O=C(O)C(F)(F)F (stereo not drawn),2.172
21,N#Cc1ccc(N2CCC3(CCC(=O)N3Cc3cccnc3)CC2)nc1.O=C(O)C(F)(F)F.O=C(O)C(F)(F)F,109.7
22,NS(=O)(=O)CCN(CCc1cccc(F)c1)C1CCCC1,101.5
23,Cc1ncsc1C(=O)N1CCCCC1c1cc2nc(C)c(C)c(O)n2n1 (stereo not drawn),146.5
24,CCCN(Cc1ccccn1)Cc1ccccc1OC,8.723
25,CCc1nc(C)cc(NC(C)C(=O)Nc2cc(F)ccc2C)n1 (stereo not drawn),4.426
26,Cc1cc(C(=O)N2CCc3nc(N4CCCC4)nc(C)c3CC2)c(C)o1,102.5
27,NC(=O)C1CCCN1c1cc(N2CCc3ccccc3C2)ncn1 (stereo not drawn),-10.01

row,SMILES,Percent Effect [%]
1,O=C(NC[C@H]1OC[C@@H](NC2CCC(F)(F)CC2)[C@@H]1O)c1cccs1,-23.1
2,CN1C(=O)C2(CCN(CC3CCC3)C2)c2ccccc21.O=C(O)C(F)(F)F (stereo not drawn),10.05
3,N#CCC(=O)NCc1nnc2n1CCN(Cc1nccs1)C2,-14.07
4,CN1CCO[C@@H]2CN(C(=O)NCc3ccccc3)CC[C@@H]2C1.O=C(O)C(F)(F)F,100.3
5,COc1cc2c(cc1CNC(=O)C(C)n1ccnc1C(C)C)CCC2 (stereo not drawn),-11.78
6,CCOc1cc(C)nc(N2CCN(C(=O)CC)CC2)n1,-2.122
7,CC(Cn1cccn1)NCCS(=O)(=O)c1ccc(Cl)cc1 (stereo not drawn),2.973
8,Cc1c(C(=O)N2CCCC(n3nnc4cc(F)ccc43)C2)cnn1C (stereo not drawn),103.4
9,N#Cc1c(Cl)nsc1NCC1(c2ccccc2)CCC1,12.51
10,O=C(c1ccc(Br)s1)N1CCN(Cc2ccc(OC(F)(F)F)cc2)CC1,-12.95
11,Cn1nc(C2CCCN(C(=O)CO)C2)cc1O (stereo not drawn),-7.33
12,O=C(C1CC1)N1Cc2[nH]nc(COCc3cccnc3)c2C1.O=C(O)C(F)(F)F.O=C(O)C(F)(F)F,96.05
13,O=C(NC[C@H]1OC[C@@H](NC2COC2)[C@@H]1O)c1cccs1,4.392
14,OCC1CCCN1c1cc(NCc2ccc(Cl)s2)ncn1 (stereo not drawn),16.81
15,N#Cc1cccc(N2CCC3(CCC(=O)N(CC4CCCO4)C3)CC2)n1 (stereo not drawn),-19.35
16,CCCc1nc(C)cc(N2CCNC(C(=O)Nc3ccc(C)nc3)C2)n1 (stereo not drawn),-5.575
17,CC(=O)N1CC(=O)N(c2ccsc2)CC12CCN(Cc1ccccn1)C2.O=C(O)C(F)(F)F (stereo not drawn),-6.842
18,CCC(=O)NC1CCCN(C(=O)c2ccc(OCC3CC3)nc2)C1 (stereo not drawn),-1.285
19,CCS(=O)(=O)N1C[C@@H]2COC[C@@H](Cc3nc(C)no3)[C@@H]2C1,1.999
20,CNc1nc(C(=O)NCC2CCOc3ccccc3C2)cs1 (stereo not drawn),3.092
21,CN(C)CC1CN(Cc2nnc(-c3ccccc3Cl)o2)CCO1 (stereo not drawn),1.962
22,O=C(Cc1nc(-c2ccncc2)n[nH]1)N1CCOCC1,104.3
23,FC(F)(F)c1cccnc1N1CCC(OC2CCOCC2)CC1,1.629
24,Cc1noc(NC(=O)c2ccc(Br)cc2)n1,7.251
25,Cc1cccc(CN2C(=O)CO[C@@H]3CN(C4CCOCC4)C[C@H]32)c1.O=C(O)C(F)(F)F,109.7
26,CCC(=O)N(CC)CCc1nccs1,-20.38
